Records with an inconclusive call do not appear. Where a call stands in place of a potency, no number is given. Values without a mark were called inactive. Active and inactive are the calls of the source. Unless noted, calls come from the whole dose curve; as a rule, active = well fitted curve in the direction sought with a large enough effect in the repeat runs; inconclusive = weak or mixed curves; inactive = no such curve, though single readings can be large; an effect the other way counts as inactive or inconclusive.
Experiments:
[1] = qHTS assay to identify small molecule antagonists of the thyroid receptor (TR) signaling pathway - cell viability counter screen (AID 743064); note: nearly all actives have a fitted effect of over 50% in size; note: potency is the fitted concentration of half-maximal effect
Summary of the method: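 Counter screen for cytotoxicity: compound plus T3 (1 nM final) on GH3.TRE-Luc cells, 23.5 h at 37 °C, then fluorescence viability readout with CellTiter-Fluor.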

[2] = qHTS assay to identify small molecule antagonists of the thyroid receptor (TR) signaling pathway (AID 743065); note: nearly all actives have a fitted effect of over 55% in size; note: potency is the fitted concentration of half-maximal effect
Summary of the method: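 GH3.TRE-Luc rat pituitary cells carrying two TR response elements driving luciferase were plated for 4 h, given compound plus 1 nM T3 (final), and incubated 23.5 h at 37 C. ONE-Glo luminescence measured reporter inhibition; CellTiter-Fluor fluorescence tracked cytotoxicity.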

[3] = test system: thyroid hormone receptor (rat, GH3 cells); assay: qHTS assay to identify small molecule agonists of the thyroid receptor (TR) signaling pathway (AID 743066; calls by dose curve)
[4] = qHTS assay to identify small molecule antagonists of the estrogen receptor alpha (ER-alpha) signaling pathway - cell viability counter screen (AID 743074; calls by dose curve;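 note: HEK293 cells carrying ER-alpha-UAS-bla reporter stimulated with 17beta-estradiol; nearly all actives have a fitted effect of over 45% in size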)
[5] = qHTS assay to identify small molecule antagonists of the estrogen receptor alpha (ER-alpha) signaling pathway using the BG1 cell line - cell viability counter screen (AID 743081);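 note: compound given together with 17beta-estradiol as the ER stimulus; nearly all actives have a fitted effect of over 45% in size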; note: potency is the fitted concentration of half-maximal effect
Aromatase (Homo sapiens) = Aromatase (Homo sapiens) (UniProt P11511); assay: qHTS assay to identify aromatase inhibitors (AID 743083); note: nearly all actives have a fitted effect of over 55% in size; note: potency is the fitted concentration of half-maximal effect
Sequence of Aromatase (Homo sapiens) (P11511 whole entry, looked up): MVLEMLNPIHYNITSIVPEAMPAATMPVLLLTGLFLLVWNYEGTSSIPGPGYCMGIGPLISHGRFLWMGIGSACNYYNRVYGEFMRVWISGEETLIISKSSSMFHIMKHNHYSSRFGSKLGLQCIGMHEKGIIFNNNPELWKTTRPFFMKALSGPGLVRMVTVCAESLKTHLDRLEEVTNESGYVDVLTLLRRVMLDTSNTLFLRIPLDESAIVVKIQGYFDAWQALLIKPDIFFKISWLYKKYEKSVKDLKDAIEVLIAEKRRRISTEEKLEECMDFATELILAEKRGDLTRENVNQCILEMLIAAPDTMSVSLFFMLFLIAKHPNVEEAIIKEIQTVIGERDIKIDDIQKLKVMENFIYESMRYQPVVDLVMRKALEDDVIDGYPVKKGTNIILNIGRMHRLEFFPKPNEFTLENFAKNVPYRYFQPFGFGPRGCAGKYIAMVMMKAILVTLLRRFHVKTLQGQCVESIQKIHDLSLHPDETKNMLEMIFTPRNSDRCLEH

[6] = qHTS assay to identify aromatase inhibitors - cell viability counter screen (AID 743084);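 note: cells stimulated with testosterone during compound exposure; nearly all actives have a fitted effect of over 55% in size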; note: potency is the fitted concentration of half-maximal effect
[7] = biological target: Aryl hydrocarbon receptor (Homo sapiens) (UniProt P35869); assay: qHTS assay to identify small molecule that activate the aryl hydrocarbon receptor (AhR) signaling pathway (AID 743085);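 note: HG2L7.5c1 human HepG2 liver cells with stably integrated DRE-driven firefly reporter; series mostly up to about 70 µM; nearly all actives have a fitted effect of over 15% in size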
Sequence of Aryl hydrocarbon receptor (Homo sapiens) (P35869 whole entry, looked up): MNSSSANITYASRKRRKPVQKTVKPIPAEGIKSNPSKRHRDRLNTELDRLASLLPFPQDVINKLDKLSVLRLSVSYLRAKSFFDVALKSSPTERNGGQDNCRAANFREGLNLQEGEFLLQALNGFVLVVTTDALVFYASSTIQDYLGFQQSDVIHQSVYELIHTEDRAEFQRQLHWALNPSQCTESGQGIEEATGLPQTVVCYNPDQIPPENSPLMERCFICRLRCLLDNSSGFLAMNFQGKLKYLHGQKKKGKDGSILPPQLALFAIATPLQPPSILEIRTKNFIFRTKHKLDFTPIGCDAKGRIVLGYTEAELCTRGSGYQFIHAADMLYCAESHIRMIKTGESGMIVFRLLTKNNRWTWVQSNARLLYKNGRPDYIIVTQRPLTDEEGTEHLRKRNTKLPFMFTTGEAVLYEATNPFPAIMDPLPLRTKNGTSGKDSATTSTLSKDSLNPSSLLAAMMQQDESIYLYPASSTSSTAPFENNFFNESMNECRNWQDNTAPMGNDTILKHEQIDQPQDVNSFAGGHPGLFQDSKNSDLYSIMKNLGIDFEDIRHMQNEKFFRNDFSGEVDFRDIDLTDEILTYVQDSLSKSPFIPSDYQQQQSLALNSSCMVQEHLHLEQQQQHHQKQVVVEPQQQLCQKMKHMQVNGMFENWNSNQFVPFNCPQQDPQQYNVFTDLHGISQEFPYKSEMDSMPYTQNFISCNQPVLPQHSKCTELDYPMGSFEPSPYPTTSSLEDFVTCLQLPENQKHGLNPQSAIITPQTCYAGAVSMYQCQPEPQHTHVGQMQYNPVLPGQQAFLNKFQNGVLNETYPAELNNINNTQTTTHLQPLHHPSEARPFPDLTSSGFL
Summary of the method: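 Measured in HG2L7.5c1 cells: CellTiter-Fluor signal (30 min incubation, 37C) for viability, then luciferase luminescence (30 min, room temperature). Compound contact time was 24 h at 37C, following a 5 h pre-incubation.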

[8] = qHTS assay to identify small molecule that activate the aryl hydrocarbon receptor (AhR) signaling pathway - cell viability counter screen (AID 743086); note: nearly all actives have a fitted effect of over 45% in size; note: potency is the fitted concentration of half-maximal effect
Summary of the method: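 HepG2-AhR-luc (HG2L7.5c1) cells, 4000/well, were preincubated 5 h at 37C, exposed to compound in qHTS format for 24 hr at 37C, then given CellTiter-Fluor for 30 min; viability was read as fluorescence in the reporter wells.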

[9] = biological target: Peroxisome proliferator-activated receptor gamma (Homo sapiens) (UniProt P37231); assay: qHTS assay to identify small molecule agonists of the peroxisome proliferator-activated receptor gamma (PPARg) signaling pathway (AID 743094; active = well fitted activation curve with a large enough effect in the signal ratio in the repeat runs, not every such curve was filed as active; the % refers to the signal ratio)
Sequence of Peroxisome proliferator-activated receptor gamma (Homo sapiens) (P37231 whole entry, looked up): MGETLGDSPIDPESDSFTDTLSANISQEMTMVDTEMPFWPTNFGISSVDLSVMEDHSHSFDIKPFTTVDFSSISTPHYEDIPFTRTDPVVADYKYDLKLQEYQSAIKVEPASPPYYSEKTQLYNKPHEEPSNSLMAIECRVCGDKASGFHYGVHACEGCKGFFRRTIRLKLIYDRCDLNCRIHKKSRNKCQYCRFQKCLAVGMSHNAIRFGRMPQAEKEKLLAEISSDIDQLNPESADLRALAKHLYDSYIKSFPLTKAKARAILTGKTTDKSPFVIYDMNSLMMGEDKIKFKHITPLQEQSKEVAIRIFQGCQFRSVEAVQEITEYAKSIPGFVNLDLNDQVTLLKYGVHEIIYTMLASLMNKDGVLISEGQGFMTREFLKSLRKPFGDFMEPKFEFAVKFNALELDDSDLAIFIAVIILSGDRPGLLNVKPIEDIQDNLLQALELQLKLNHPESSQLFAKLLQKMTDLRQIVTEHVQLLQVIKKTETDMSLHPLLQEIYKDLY
Summary of the method: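 GeneBLAzer PPARg UAS-bla HEK293H cells were plated, rested 5 h, then exposed to compounds for 17 h at 37C. Beta-lactamase activity was read by LiveBLAzer B/G FRET substrate fluorescence after 1 h at room temperature.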

[10] = qHTS assay to identify small molecule antagonists of the peroxisome proliferator-activated receptor gamma (PPARg) signaling pathway - cell viability counter screen (AID 743194); note: nearly all actives have a fitted effect of over 55% in size; note: potency is the fitted concentration of half-maximal effect
Summary of the method: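 PPARg-UAS-bla HEK293H cells were plated, rested 5 h at 37 C, then treated with compounds plus rosiglitazone (50 nM final) for 17 h at 37 C; viability was then read by CellTiter-Glo luminescence after 30 min at room temperature.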

[11] = qHTS assay for small molecule agonists of the antioxidant response element (ARE) signaling pathway - cell viability counter screen (AID 743203; calls by dose curve; note: nearly all actives have a fitted effect of over 55% in size; note: potency is the fitted concentration of half-maximal effect)
Summary of the method: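 ARE-bla HepG2 cells were plated, rested 5 h at 37C/5% CO2, then exposed to compounds in DMSO for 16 h. Viability was read as CellTiter-Glo luminescence after 30 min at room temperature, in the same wells as the ARE screen.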

[12] = qHTS assay for small molecule activators of the heat shock response signaling pathway - cell viability counter screen (AID 743209); note: nearly all actives have a fitted effect of over 50% in size; note: potency is the fitted concentration of half-maximal effect
Summary of the method: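 HSE-bla HeLa cells plated overnight, then exposed to Tox21 compounds (23 nL in DMSO) for 5 h at 37 C. After the bla reporter read, CellTiter-Glo was added in the same wells and luminescence read after 30 min at room temperature.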

[13] = qHTS assay for small molecule agonists of the antioxidant response element (ARE) signaling pathway (AID 743202; active = well fitted activation curve with a large enough effect in the signal ratio in the repeat runs, not every such curve was filed as active; the % refers to the signal ratio)
Summary of the method: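 Compounds delivered in DMSO to ARE-bla HepG2 cells (2,000 cells/well, pre-incubated 5 h) and left 16 h at 37 C. LiveBLAzer B/G FRET substrate then added for 2 h at RT before fluorescence reading.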

[14] = qHTS assay for small molecule activators of the heat shock response signaling pathway (AID 743210; active = well fitted activation curve with a large enough effect in the signal ratio in the repeat runs, with a control signal flat, not every such curve was filed as active; the % refers to the signal ratio;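 note: HeLa cells with beta-lactamase reporter driven by heat shock elements; series mostly up to about 63 µM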)
Summary of the method: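 Reporter gene assay: HeLa cells stably bearing an HSE-bla construct, compound treatment 5 h at 37 C, LiveBLAzer substrate 2.5 h at RT, fluorescence intensity.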

[15] = biological target: Estrogen receptor (Homo sapiens) (UniProt P03372); assay: qHTS assay to identify small molecule agonists of the estrogen receptor alpha (ER-alpha) signaling pathway (AID 743075; calls by dose curve;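 note: HEK293 GripTite cells with ER-alpha and UAS-driven beta-lactamase reporter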; note: potency is the fitted concentration of half-maximal effect)
Sequence of Estrogen receptor (Homo sapiens) (P03372 whole entry, looked up): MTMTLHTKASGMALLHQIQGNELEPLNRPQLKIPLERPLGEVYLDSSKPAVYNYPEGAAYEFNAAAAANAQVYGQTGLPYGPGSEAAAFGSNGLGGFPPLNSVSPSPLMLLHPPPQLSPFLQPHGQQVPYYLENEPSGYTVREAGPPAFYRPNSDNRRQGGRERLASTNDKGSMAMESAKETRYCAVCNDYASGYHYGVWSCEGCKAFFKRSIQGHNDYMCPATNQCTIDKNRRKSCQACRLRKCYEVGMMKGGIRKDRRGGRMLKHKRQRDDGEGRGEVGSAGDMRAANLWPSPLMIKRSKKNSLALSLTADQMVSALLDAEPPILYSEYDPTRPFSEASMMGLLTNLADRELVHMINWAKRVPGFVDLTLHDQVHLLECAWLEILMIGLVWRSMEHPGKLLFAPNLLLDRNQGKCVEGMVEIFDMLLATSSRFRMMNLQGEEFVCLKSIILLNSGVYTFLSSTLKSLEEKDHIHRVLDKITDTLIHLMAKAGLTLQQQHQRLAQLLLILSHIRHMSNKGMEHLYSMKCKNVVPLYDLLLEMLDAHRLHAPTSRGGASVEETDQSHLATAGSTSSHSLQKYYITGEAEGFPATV

[16] = qHTS assay to identify small molecule antagonists of the estrogen receptor alpha (ER-alpha) signaling pathway using the BG1 cell line (AID 743080; calls by dose curve;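 note: BG1 cells stimulated with 17beta-estradiol alongside compound; series mostly up to about 70 µM; nearly all actives have a fitted effect of over 25% in size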)
Summary of the method: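 Seeding, 24 h rest, compound transfer from DMSO, 17beta-estradiol addition, 21.5 h incubation, CellTiter-Fluor (30 min, 37 C), then ONE-Glo (30 min, room temperature): this sequence was run on BG1-Luc-4E2 reporter cells.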

[17] = biological target: Peroxisome proliferator-activated receptor gamma (Homo sapiens) (UniProt P37231); assay: qHTS assay to identify small molecule antagonists of the peroxisome proliferator-activated receptor gamma (PPARg) signaling pathway (AID 743191; calls by dose curve; note: series mostly up to about 63 µM; nearly all actives have a fitted effect of over 30% in size)
Summary of the method: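 GeneBLAzer PPARg UAS-bla HEK293H cells carrying a UAS-driven beta-lactamase reporter were plated at 3000 cells/well, preincubated 5 h at 37C, then given compound for 17 h at 37C; LiveBLAzer B/G FRET substrate was read after 1 h at room temperature.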

[18] = biological target: Estrogen receptor (Homo sapiens) (UniProt P03372); assay: qHTS assay to identify small molecule antagonists of the estrogen receptor alpha (ER-alpha) signaling pathway (AID 743069; active = well fitted curve in the direction sought with a large enough effect in the signal ratio in the repeat runs, not every such curve was filed as active; the % refers to the signal ratio)
Summary of the method: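 Estradiol-stimulated ER-alpha-UAS-bla HEK293 cells, 18 hr compound exposure at 37C. LiveBLAzer B/G substrate, 2 hr RT, fluorescence read.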

[19] = biological target: Estrogen receptor (Homo sapiens) (UniProt P03372); assay: qHTS assay to identify small molecule agonists of the estrogen receptor alpha (ER-alpha) signaling pathway using the BG1 cell line (AID 743079); note: nearly all actives have a fitted effect of over 20% in size

Row | Compound | Potency [1] | Potency [2] | Potency [3] | outcome [4] | Potency [5] | Potency (Aromatase (Homo sapiens)) | Potency [6] | Potency [7] | Potency [8] | Potency [9] | Potency [10] | Potency [11] | Potency [12] | Potency [13] | outcome [14] | Potency [15] | Potency [16] | Potency [17] | Potency [18] | Potency [19]
1 | CCCCCCCCCCCCCCCC(=O)OC/C=C(C)/C=C/C=C(C)/C=C/C1=C(C)CCCC1(C)C | inactive | inactive | inactive | inactive | inactive | inactive | inactive | inactive | inactive | inactive | inactive | inactive | inactive |  |  |  |  |  |  | 
2 | CN(C(=O)CCCOc1ccc2[nH]c(=O)ccc2c1)C1CCCCC1 | inactive | inactive | inactive | inactive | inactive | inactive | inactive | inactive | inactive | inactive | inactive | inactive | inactive | inactive | inactive |  |  |  |  | 
3 | C[C@@H](C1=C(CCN(C)C)Cc2ccccc21)c1ccccn1 | 29.8 µM (active) | 26.6 µM (active) | inactive | inactive | inactive |  | inactive |  | inactive |  | inactive | inactive | inactive |  | inactive |  |  |  |  | 
4 | O=C(O)C(c1ccc(Cl)cc1)c1ccc(Cl)cc1 | inactive | inactive | inactive | inactive | inactive |  | inactive |  | inactive |  | inactive | inactive | inactive | inactive | inactive | inactive | inactive |  |  | 
5 | Cn1c(N)nc2nc[nH]c2c1=O | inactive | inactive | inactive | inactive | inactive | inactive | inactive | inactive | inactive | inactive | inactive | inactive | inactive | inactive |  |  |  | inactive |  | 
6 | O=C1c2cccc(O)c2C(=O)c2c(O)cc(CO)cc21 | inactive | inactive | inactive | inactive | inactive | inactive | inactive |  | inactive |  | inactive | inactive | inactive |  | inactive | inactive |  |  |  | 
7 | CC1(C)[C@H]2CC[C@]1(C)[C@H](O)C2 | inactive | inactive | inactive | inactive | inactive | inactive | inactive | inactive | inactive |  |  | inactive | inactive | inactive | inactive |  |  |  |  | 
8 | CC(C)CCCCCCOC(=O)c1ccc(C(=O)OCCCCCCC(C)C)c(C(=O)OCCCCCCC(C)C)c1 | inactive | inactive | inactive | inactive | inactive | inactive | inactive |  | inactive | inactive | inactive | inactive | inactive |  | inactive |  |  |  |  | 
9 | CC(C)c1ccccc1C(C)C | 54.5 µM (active) | 61.2 µM (active) | inactive | inactive | inactive | inactive | inactive |  | inactive | inactive |  | inactive | inactive | inactive |  |  |  |  |  | 
10 | O=C(c1ccccc1)c1ccc2n1CCC2C(=O)O (configuration not stated) | inactive | inactive | inactive | inactive | inactive | inactive | inactive |  | inactive |  | inactive | inactive | inactive | inactive | inactive |  |  | inactive |  | 
11 | CN1CCC[C@@H]1c1cccnc1 | inactive | inactive | inactive | inactive | inactive | inactive | inactive | inactive | inactive | inactive | inactive | inactive | inactive | inactive |  |  | inactive |  |  | 
12 | Oc1ccc(C(O)CNCCCCCCNCC(O)c2ccc(O)c(O)c2)cc1O (configuration not stated) | 15 µM (active) | 29.8 µM (active) | inactive | inactive |  | inactive | 21.1 µM (active) | inactive |  |  | inactive | inactive | inactive |  |  |  | inactive | inactive |  | 
13 | CCN(CC)C(C)=O | inactive | inactive | inactive | inactive | inactive | inactive | inactive |  | inactive | inactive |  | inactive | inactive | inactive | inactive |  |  | inactive |  | 
14 | NC(N)=NN=C(/C=C/c1ccc([N+](=O)[O-])o1)/C=C/c1ccc([N+](=O)[O-])o1 | 1.68 µM (active) | 1.5 µM (active) |  | inactive | 23.7 µM (active) | 7.5 µM (active) | 5.31 µM (active) |  | 7.5 µM (active) |  | 2.11 µM (active) | 5.96 µM (active) | 5.31 µM (active) |  |  | 4.77 µM [activator] (active) |  |  |  | 
15 | OCCC1CCCCN1 (configuration not stated) | inactive | inactive |  | inactive | inactive | inactive | inactive |  | inactive | inactive | inactive | inactive | inactive |  | inactive | inactive | inactive |  | inactive | inactive
16 | CCCCOc1cc(C(=O)OCCN(CC)CC)ccc1N | inactive |  | inactive | inactive | inactive | inactive | inactive |  | inactive | inactive | inactive | inactive |  |  | inactive | inactive | inactive | inactive | inactive | inactive

From PubChem BioAssay (Tox21)
